# According to PubChem BioAssay (Tox21):
# Several values for one entry are separate records, joined by “and”; a condition that tells them apart may be missing. Equal values may be shown once. Results filed as inconclusive are left out. Where a call stands in place of a potency, no number is given. Activity calls are given as the source filed them. Unless noted, the call rests on the fitted dose curve; in most records, active means well fitted curve in the direction sought with a large enough effect in the repeat runs; inconclusive means weak or mixed curves; inactive means no such curve, though single readings can be large; an effect the other way counts as inactive or inconclusive.
# Legend:
# [1] = qHTS assay to identify small molecule antagonists of the thyroid receptor (TR) signaling pathway - cell viability counter screen (AID 743064); further: nearly all actives have a fitted effect of over 50% in size; further: potency means the concentration at half of the fitted maximal effect
# How it was run: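 Counter screen for cytotoxicity: compound plus T3 (1 nM final) on GH3.TRE-Luc cells, 23.5 h at 37 °C, then fluorescence viability readout with CellTiter-Fluor.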
# [2] = qHTS assay to identify small molecule antagonists of the thyroid receptor (TR) signaling pathway (AID 743065); further: nearly all actives have a fitted effect of over 55% in size; further: potency means the concentration at half of the fitted maximal effect
# How it was run: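 GH3.TRE-Luc rat pituitary cells carrying two TR response elements driving luciferase were plated for 4 h, given compound plus 1 nM T3 (final), and incubated 23.5 h at 37 C. ONE-Glo luminescence measured reporter inhibition; CellTiter-Fluor fluorescence tracked cytotoxicity.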
# [3] = test system: thyroid hormone receptor (rat, GH3 cells); assay: qHTS assay to identify small molecule agonists of the thyroid receptor (TR) signaling pathway (AID 743066; calls by dose curve)
# [4] = target: Estrogen receptor (Homo sapiens) (UniProt P03372); assay: qHTS assay to identify small molecule antagonists of the estrogen receptor alpha (ER-alpha) signaling pathway (AID 743069; active means well fitted curve in the direction sought with a large enough effect in the signal ratio in the repeat runs, not every such curve was filed as active; the % refers to the signal ratio)
# How it was run: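 Estradiol-stimulated ER-alpha-UAS-bla HEK293 cells, 18 hr compound exposure at 37C. LiveBLAzer B/G substrate, 2 hr RT, fluorescence read.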
# [5] = target: Estrogen receptor (Homo sapiens) (UniProt P03372); assay: qHTS assay to identify small molecule agonists of the estrogen receptor alpha (ER-alpha) signaling pathway (AID 743075; calls by dose curve;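 further: HEK293 GripTite cells with ER-alpha and UAS-driven beta-lactamase reporter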)
# [6] = qHTS assay to identify small molecule antagonists of the estrogen receptor alpha (ER-alpha) signaling pathway using the BG1 cell line (AID 743080; calls by dose curve;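 further: BG1 cells stimulated with 17beta-estradiol alongside compound; series mostly up to about 70 µM; nearly all actives have a fitted effect of over 25% in size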)
# How it was run: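 Endogenous full-length ER-alpha in BG1-Luc-4E2 cells drives a stably integrated 4×ERE luciferase gene; compounds were tested against 17beta-estradiol over 21.5 h, with luminescence and multiplexed viability fluorescence recorded.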
# [7] = qHTS assay to identify small molecule antagonists of the estrogen receptor alpha (ER-alpha) signaling pathway using the BG1 cell line - cell viability counter screen (AID 743081);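 further: compound given together with 17beta-estradiol as the ER stimulus; nearly all actives have a fitted effect of over 45% in size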; further: potency means the concentration at half of the fitted maximal effect
# Aromatase (Homo sapiens) = Aromatase (Homo sapiens) (UniProt P11511); assay: qHTS assay to identify aromatase inhibitors (AID 743083); further: series mostly up to about 70 µM; nearly all actives have a fitted effect of over 55% in size
# [8] = qHTS assay to identify small molecule antagonists of the estrogen receptor alpha (ER-alpha) signaling pathway - cell viability counter screen (AID 743074; calls by dose curve;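 further: HEK293 cells carrying ER-alpha-UAS-bla reporter stimulated with 17beta-estradiol; nearly all actives have a fitted effect of over 45% in size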)
# [9] = target: Estrogen receptor (Homo sapiens) (UniProt P03372); assay: qHTS assay to identify small molecule agonists of the estrogen receptor alpha (ER-alpha) signaling pathway using the BG1 cell line (AID 743079); further: nearly all actives have a fitted effect of over 20% in size; further: potency means the concentration at half of the fitted maximal effect
# Chain of Aromatase (Homo sapiens) (P11511 whole entry, looked up): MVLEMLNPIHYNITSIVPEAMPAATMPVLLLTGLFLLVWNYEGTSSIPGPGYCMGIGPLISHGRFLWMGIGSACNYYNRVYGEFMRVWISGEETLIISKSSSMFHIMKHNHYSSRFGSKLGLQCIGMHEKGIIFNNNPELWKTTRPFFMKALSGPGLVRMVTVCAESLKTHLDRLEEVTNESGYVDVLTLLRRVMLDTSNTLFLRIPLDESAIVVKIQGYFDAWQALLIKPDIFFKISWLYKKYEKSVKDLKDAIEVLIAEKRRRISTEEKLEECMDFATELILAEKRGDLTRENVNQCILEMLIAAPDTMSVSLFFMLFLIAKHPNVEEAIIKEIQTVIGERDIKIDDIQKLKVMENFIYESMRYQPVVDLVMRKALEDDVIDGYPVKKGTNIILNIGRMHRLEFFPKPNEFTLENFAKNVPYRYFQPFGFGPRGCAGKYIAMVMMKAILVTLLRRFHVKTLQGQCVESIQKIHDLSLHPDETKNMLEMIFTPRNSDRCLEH
# Chain of Estrogen receptor (Homo sapiens) (P03372 whole entry, looked up): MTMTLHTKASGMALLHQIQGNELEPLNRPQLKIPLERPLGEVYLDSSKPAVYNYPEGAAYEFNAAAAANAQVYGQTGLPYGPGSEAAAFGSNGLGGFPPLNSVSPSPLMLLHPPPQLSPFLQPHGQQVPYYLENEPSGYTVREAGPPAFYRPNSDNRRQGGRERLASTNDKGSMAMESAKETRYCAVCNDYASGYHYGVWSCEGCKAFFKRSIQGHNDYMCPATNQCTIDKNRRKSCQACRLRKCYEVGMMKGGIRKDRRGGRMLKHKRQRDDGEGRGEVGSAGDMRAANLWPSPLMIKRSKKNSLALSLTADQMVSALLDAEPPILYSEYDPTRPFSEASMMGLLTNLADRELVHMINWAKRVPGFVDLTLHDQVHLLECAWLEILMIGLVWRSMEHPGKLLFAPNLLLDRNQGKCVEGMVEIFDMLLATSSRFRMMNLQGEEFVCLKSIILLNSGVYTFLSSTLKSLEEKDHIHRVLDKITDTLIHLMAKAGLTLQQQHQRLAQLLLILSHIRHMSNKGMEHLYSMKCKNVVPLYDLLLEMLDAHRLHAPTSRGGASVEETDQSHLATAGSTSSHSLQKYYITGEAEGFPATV
Compound,Potency [1],Potency [2],outcome [3],outcome [4],Potency [5],outcome [6],Potency [7],Potency (Aromatase (Homo sapiens)),outcome [8],Potency [9]
NC(=O)c1ccc(N)cc1,inactive,inactive,inactive,inactive,inactive,inactive,inactive,inactive,,
C=C(C)C(=O)OCCCCCCCC(C)C,inactive,inactive,inactive,inactive,inactive,,inactive,inactive,inactive,inactive
CN(C)CCCSc1ccccc1NC(=O)/C=C/c1ccccc1,26.6 µM (active),23.7 µM (active),inactive,inactive,inactive,inactive,,inactive,,inactive
O=C(CCCN1CCN(c2ccccn2)CC1)c1ccc(F)cc1,inactive,inactive,inactive,,,,inactive,inactive,inactive,
C=C[Si](OC(=C)C)(OC(=C)C)OC(=C)C,inactive,inactive,inactive,inactive,inactive,,inactive,inactive,inactive,
Cc1[nH]c(=O)c(C#N)cc1-c1ccc2nccn2c1,inactive,inactive,inactive,,,,inactive,,inactive,
CN(C)CCCN1c2ccccc2CCc2ccc(Cl)cc21,10.6 µM (active) and 10.9 µM (active),13.3 µM (active) and 17.2 µM (active),inactive,,,,54.5 µM (active),inactive,inactive,
CC(=O)OC/C=C(\C)CC/C=C(\C)CCC=C(C)C,inactive,inactive,inactive,inactive,inactive,,inactive,inactive,inactive,inactive
O=c1cc(-c2ccccc2)oc2ccccc12,inactive,inactive,inactive,inactive,,,inactive,,inactive,2.43 µM (active) and 3.95 µM (active)
CN1CCCC1,inactive,inactive,inactive,inactive,inactive,inactive,inactive,inactive,,inactive
CC(=O)c1ccccc1O,inactive,inactive,inactive,inactive,inactive,inactive,inactive,inactive,,inactive
NC(=O)c1cn(Cc2c(F)cccc2F)nn1,inactive,inactive,inactive,,,,inactive,,inactive,
COC(=O)CCSCCC(=O)OC,inactive,inactive,inactive,,,,inactive,,inactive,
OC[C@]1(O)OC[C@@H](O)[C@H](O)[C@@H]1O,inactive,inactive,inactive,,,,inactive,inactive,inactive,
Cc1c(O)cccc1O,inactive,inactive,inactive,,inactive,,inactive,inactive,inactive,inactive
CCCCCOC(=O)CCCCC,inactive,inactive,inactive,inactive,inactive,,inactive,inactive,,inactive
CCOC(=O)c1cccc(N)c1,inactive,inactive,inactive,inactive,inactive,,inactive,inactive,inactive,

Compound,Potency [1],Potency [2],outcome [3],outcome [4],Potency [5],outcome [6],Potency [7],Potency (Aromatase (Homo sapiens)),outcome [8],Potency [9]
NCCc1cnc[nH]1,inactive,inactive,inactive,,,,inactive,inactive,inactive,
CC(C)NCC(O)c1ccc(NS(C)(=O)=O)cc1 (configuration not stated),inactive,inactive,inactive,,,,inactive,,inactive,
O=C(O)CN(CCOCCOCCN(CC(=O)O)CC(=O)O)CC(=O)O,inactive,inactive,inactive,,,,inactive,inactive,inactive,
Cn1cc(S(C)=O)c(=O)c2ccc(F)cc21 (configuration not stated),inactive,inactive,inactive,inactive,inactive,inactive,,inactive,,inactive
Nc1nc2c(ncn2COC(CO)CO)c(=O)[nH]1,inactive,inactive,inactive,inactive,inactive,,,inactive,inactive,inactive
N=C(N)c1ccc(OCCCOc2ccc(C(=N)N)cc2)cc1,inactive,inactive,inactive,inactive,inactive,inactive,inactive,,,inactive
Brc1c(NC2=NCCN2)ccc2nccnc12,inactive,inactive,inactive,,,,inactive,inactive,inactive,
CC(=O)CC(C)C,inactive,inactive,inactive,,,,,,inactive,
CCN1CCC[C@H]1CNC(=O)c1cc(S(N)(=O)=O)ccc1OC,inactive,inactive,inactive,,,,inactive,inactive,inactive,
CCc1nccnc1CC,inactive,inactive,inactive,inactive,inactive,,inactive,inactive,inactive,
CC(=O)Nc1c(I)cc(I)c(C(=O)O)c1I,inactive,inactive,inactive,,inactive,,inactive,inactive,inactive,inactive
Cc1c(NC(C)C)c(=O)n(-c2ccccc2)n1C,inactive,inactive,inactive,inactive,inactive,inactive,inactive,inactive,,inactive
CC(C)OC(=O)c1ccccc1,inactive,inactive,inactive,inactive,inactive,inactive,inactive,inactive,,inactive
CCOC(=O)c1ccc(C)cc1,inactive,inactive,inactive,inactive,inactive,inactive,inactive,inactive,,inactive
Cn1c(N)c(N=O)c(=O)n(C)c1=O,inactive,inactive,inactive,,,,inactive,inactive,inactive,
CCCN(CCC)CCc1cccc2c1CC(=O)N2,inactive,inactive,inactive,,,,inactive,inactive,inactive,
CCCN1CCCC[C@H]1C(=O)Nc1c(C)cccc1C,inactive,inactive,inactive,,,,inactive,inactive,inactive,
